Measurements reported in the antibiotic and cytotoxicity screens of Wong et al. (2023).
The campaign covered roughly 39,000 compounds. About 1,500 (3.8%) were called active. Many of the other results were omitted from the sample, so actives are more common in it than they were.

Each molecule was assayed on HSkMC (human skeletal muscle cells) (assay: cytotoxicity call (relative viability < 0.9)). Details: 10 µM.
For `C[C@H](CO)N1C[C@H](C)[C@@H](CN(C)C(=O)Nc2cccc3ccccc23)OCCCC[C@H](C)Oc2ccc(NC(=O)Nc3ccc(F)cc3)cc2C1=O`, the cytotoxicity call was “inactive”.
For `C[C@@H]1CN([C@@H](C)CO)C(=O)c2cc(NS(=O)(=O)c3ccc(Cl)cc3)ccc2O[C@@H](C)CCCCO[C@@H]1CN(C)Cc1ccc(C(F)(F)F)cc1`, the cytotoxicity call was “inactive”.
`CC(C)=CCC[C@](C)(O[C@@H]1O[C@H](CO[C@@H]2OC[C@@H](O)[C@H](O)[C@H]2O)[C@@H](O)[C@H](O)[C@H]1O)[C@H]1CC[C@]2(C)[C@@H]1[C@H](O)C[C@@H]1[C@@]3(C)CC[C@H](O[C@@H]4O[C@H](CO)[C@@H](O)[C@H](O)[C@H]4O)C(C)(C)[C@@H]3CC[C@]12C` was tested, and the cytotoxicity call was “inactive”.
For `C[C@H](CO)N1C[C@H](C)[C@@H](CN(C)S(=O)(=O)c2ccc3ccccc3c2)OCc2cn(nn2)CCCC1=O`, the cytotoxicity call was “inactive”.
With `NCc1cn(-c2ccccc2)nc1C12CC3CC(CC(C3)C1)C2` the cytotoxicity call was “active”.
For `O=C(C1=C[C@H](c2coc3ccccc3c2=O)C[C@H](OCCCCO)O1)N1CCN(Cc2ccc3c(c2)OCO3)CC1`, the cytotoxicity call was “inactive”.
For `CC(C)NC(=O)N(C)C[C@H]1Oc2c(NS(=O)(=O)c3ccc(Cl)cc3)cccc2C(=O)N([C@@H](C)CO)C[C@@H]1C`, the cytotoxicity call was “inactive”.
For `COc1ccc(S(=O)(=O)Nc2ccc3c(c2)C(=O)N([C@@H](C)CO)C[C@@H](C)[C@H](CN(C)C(=O)Nc2cccc4ccccc24)OCCCC[C@@H](C)O3)cc1`, the cytotoxicity call was “inactive”.
With `C[C@H](CO)N1C[C@H](C)[C@@H](CN(C)Cc2ccc(Oc3ccccc3)cc2)Oc2ccc(NC(=O)Nc3ccc4c(c3)OCO4)cc2CC1=O` the cytotoxicity call was “active”.
In the case of `COc1ccccc1C(=O)Nc1ccc2c(c1)C(=O)N(C)[C@@H]1CC[C@H](CC(=O)NCc3ccc(Cl)c(Cl)c3)O[C@@H]1CO2`, the cytotoxicity call is reported as “inactive”.
For `CN(C)CCCC1(c2ccc(F)cc2)OCc2cc(C#N)ccc21.O=C(O)C(=O)O` (stereo unspecified), the cytotoxicity call was “inactive”.
In the case of `Cc1ccc(S(=O)(=O)N[C@@H]2CC[C@@H](CC(=O)N3CCC(Cc4ccccc4)CC3)O[C@H]2CO)cc1`, the cytotoxicity call is reported as “inactive”.
For `Nc1ncnc2c1ncn2[C@H]1O[C@@H](CO)[C@H](O)[C@@H]1S`, the cytotoxicity call was “inactive”.
With `CC(C)NC(=O)N(C)C[C@@H]1Oc2ccc(NS(=O)(=O)c3cccs3)cc2C(=O)N([C@@H](C)CO)C[C@H]1C` the cytotoxicity call was “inactive”.
`C[C@H]1CN([C@@H](C)CO)C(=O)c2cc(NC(=O)NC3CCCCC3)ccc2O[C@H]1CN(C)Cc1ccc(-c2ccccc2)cc1` was tested, and the cytotoxicity call was “inactive”.
In the case of `C[C@H]1CN([C@@H](C)CO)C(=O)c2cccc(NC(=O)C3CC3)c2O[C@H]1CN(C)C(=O)Nc1ccc2c(c1)OCO2`, the cytotoxicity call is reported as “inactive”.
`COc1ccc(CN(C)C[C@@H]2OCCCC[C@H](C)Oc3ccc(NC(=O)Nc4cccc5ccccc45)cc3C(=O)N([C@@H](C)CO)C[C@@H]2C)cc1` was tested, and the cytotoxicity call was “active”.
In the case of `COC(=O)C1=C(C)NC(C)=C(C(=O)NCCCN2CCC(c3ccccc3)(c3ccccc3)CC2)[C@@H]1c1ccc([N+](=O)[O-])cc1`, the cytotoxicity call is reported as “inactive”.
`C[C@@H](O)Cn1cnc2c1c(=O)n(C)c(=O)n2C` was tested, and the cytotoxicity call was “inactive”.
`C[C@@H]1CN([C@@H](C)CO)C(=O)Cc2cc(NC(=O)Cc3cn(C)c4ccccc34)ccc2O[C@@H]1CN(C)Cc1ccc(Cl)c(Cl)c1` was tested, and the cytotoxicity call was “inactive”.
With `CO[C@@H](C(=O)N(C)C[C@H]1OCc2ccccc2-c2c(n(C)c3ccccc23)C(=O)N([C@@H](C)CO)C[C@H]1C)c1ccccc1` the cytotoxicity call was “inactive”.
`C[C@@H]1CN([C@@H](C)CO)C(=O)Cc2cc(NS(=O)(=O)c3cccs3)ccc2O[C@@H]1CN(C)Cc1ccc(-c2ccccc2)cc1` was tested, and the cytotoxicity call was “inactive”.
With `C[C@@H]1CN([C@H](C)CO)C(=O)Cc2cc(NC(=O)Nc3ccc(C(F)(F)F)cc3)ccc2O[C@H]1CN(C)C(=O)NC1CCCCC1` the cytotoxicity call was “inactive”.
`C[C@@H]1CN([C@@H](C)CO)C(=O)Cc2cc(NS(=O)(=O)c3ccc(Cl)cc3)ccc2O[C@@H]1CN(C)Cc1ccc(Cl)c(Cl)c1` was tested, and the cytotoxicity call was “active”.
With `O=C(C[C@H]1C=C[C@@H](NC(=O)c2cccc(F)c2)[C@H](CO)O1)NCCN1CCCC1` the cytotoxicity call was “inactive”.
For `C[n+]1c2cc(N)ccc2cc2ccc(N)cc21.[Cl-]`, the cytotoxicity call was “inactive”.
With `C[C@@H]1CN([C@@H](C)CO)C(=O)c2cc(NC(=O)Nc3ccc(C(F)(F)F)cc3)ccc2O[C@@H](C)CCCCO[C@@H]1CN(C)S(=O)(=O)c1cccs1` the cytotoxicity call was “inactive”.
In the case of `c1ccc(Nc2ncnc3sc(-c4ccccc4)cc23)cc1`, the cytotoxicity call is reported as “inactive”.
`Cc1noc(C)c1S(=O)(=O)Nc1ccc2c(c1)C(=O)N([C@@H](C)CO)C[C@H](C)[C@H](CN(C)C(=O)Nc1ccccc1)O2` was tested, and the cytotoxicity call was “inactive”.
With `C[C@@H]1CN([C@H](C)CO)C(=O)c2cc(NC(=O)Nc3ccc(F)cc3)ccc2O[C@H]1CN(C)C(=O)Nc1cccc2ccccc12` the cytotoxicity call was “inactive”.
With `Cc1noc(C)c1S(=O)(=O)N(C)C[C@@H]1Oc2c(NC(=O)c3cnccn3)cccc2C(=O)N([C@H](C)CO)C[C@@H]1C` the cytotoxicity call was “inactive”.
`CC1CCC2(OC1)OC1CC3C4CCC5CC(O)CCC5(C)C4CC(=O)C3(C)C1C2C` (stereo unspecified) was tested, and the cytotoxicity call was “inactive”.
In the case of `COc1ccc(C#Cc2cnc3c(c2)C(=O)N([C@@H](C)CO)C[C@H](C)[C@H](CN(C)CC2CCOCC2)O3)cc1`, the cytotoxicity call is reported as “inactive”.
With `C[C@H]1CN([C@@H](C)CO)C(=O)Cc2cc(NC(=O)Nc3ccc(F)cc3)ccc2O[C@H]1CN(C)Cc1ccc(Oc2ccccc2)cc1` the cytotoxicity call was “active”.
In the case of `O=C(N/N=C/[C@H](O)[C@@H](O)[C@H](O)[C@H](O)CO[C@H]1O[C@H](CO)[C@H](O)[C@H](O)[C@H]1O)c1ccccn1`, the cytotoxicity call is reported as “inactive”.
In the case of `Cc1ccc(S(=O)(=O)Nc2ccc3c(c2)C(=O)N([C@@H](C)CO)C[C@@H](C)[C@H](CN(C)Cc2ccc(Oc4ccccc4)cc2)O3)cc1`, the cytotoxicity call is reported as “inactive”.
For `C[C@@H]1CCCCO[C@H](CN(C)Cc2ccccc2)[C@H](C)CN([C@H](C)CO)C(=O)c2cc(NC(=O)Nc3ccc(C(F)(F)F)cc3)ccc2O1`, the cytotoxicity call was “active”.
With `C[C@H]1CN([C@@H](C)CO)C(=O)Cc2cc(NC(=O)c3ccncc3)ccc2O[C@H]1CN(C)S(=O)(=O)c1ccc(F)cc1` the cytotoxicity call was “inactive”.
`COc1ccc(NC(=O)N2C[C@H](O)COC[C@@H]3O[C@H](CC(=O)NCc4ccccc4OC)CC[C@H]32)cc1` was tested, and the cytotoxicity call was “inactive”.
In the case of `O=C(C[C@@H]1C=C[C@@H](NC(=O)c2cccc(F)c2)[C@@H](CO)O1)NCCN1CCCC1`, the cytotoxicity call is reported as “inactive”.
With `C[C@@H]1CN([C@@H](C)CO)C(=O)Cc2cc(NC(=O)Nc3ccc(C(F)(F)F)cc3)ccc2O[C@@H]1CN(C)Cc1ccc(Cl)c(Cl)c1` the cytotoxicity call was “active”.
